Assay results taken from PubChem BioAssay AID1159580 (chemical genetic matrix, 2015).
“And” between values parts separate entries of the source, which are not always exact repeats. Equal entries are not always repeated. Screen size: about 5,500 compounds; about 2,000 (36%) were called active. Another 18% or so got no clear call; they are omitted. No stated cut-off is given here; in the data, active means normalized growth mostly below about 0.91 (no sharp cut-off); inconclusive means no clear call, values can overlap the other calls; inactive means mostly above about 0.92. The list shows a part of the results.

Experiment: chemical genetic growth profiling, strain panel (AID 1159580);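 further: tested at 20 µM; growth read once vehicle control cultures reached saturation at 30 °C; 1 = growth at the plate median or of vehicle wells; lower values mean less growth of the strain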
Settings: S. cerevisiae deletion strains, growth OD

Measured: normalized growth

O=C1C=CC(=O)c2c(O)cccc21
active: locus YBR231C, strain swc5, hits give low values 0.876 | locus YDR137W, strain rgp1, hits give low values 0.708 | locus YDR159W, strain sac3, hits give low values 0.838 | locus YDR334W, strain swr1, hits give low values 0.879 | locus YDR392W, strain spt3, hits give low values 0.596 | locus YER111C, strain swi4, hits give low values 1.13 [resistant] | locus YER155C, strain BEM2 (second series), hits give low values 0.766 | locus YGL240W, strain doc1, hits give low values 0.817
inactive: locus YAL021C, strain ccr4, hits give low values 1.01 | locus YAL026C, strain drs2, hits give low values 0.951 | locus YAL030W, strain snc1, hits give low values 0.965 | locus YBL061C, strain skt5, hits give low values 0.976 | locus YBR009C, strain hhf1, hits give low values 0.966 | locus YBR021W, strain FUR4, hits give low values 1.09 | locus YBR023C, strain chs3, hits give low values 0.973 | locus YBR171W, strain sec66, hits give low values 1 | locus YBR229C, strain ROT2, hits give low values 0.955 | locus YBR279W, strain paf1, hits give low values 0.974 | locus YCL011C, strain gbp2, hits give low values 0.978 | locus YCL016C, strain dcc1, hits give low values 0.975 | locus YCL029C, strain bik1, hits give low values 0.983 | locus YCL069W, strain vba3, hits give low values 0.971 | locus YCR088W, strain abp1, hits give low values 0.981 | locus YDL005C, strain med2, hits give low values 1 | locus YDL035C, strain GPR1, hits give low values 0.993 | locus YDL040C, strain nat1, hits give low values 1 | locus YDL074C, strain BRE1, hits give low values 1.02 | locus YDL101C, strain DUN1, hits give low values 0.966 | locus YDL134C, strain PPH21, hits give low values 0.967 | locus YDL185W, strain tfp1, hits give low values 0.961 | locus YDL192W, strain arf1, hits give low values 0.972 | locus YDR001C, strain nth1, hits give low values 0.991 | locus YDR069C, strain doa4, hits give low values 0.956 | locus YDR101C, strain arx1, hits give low values 1.03 | locus YDR162C, strain NBP2, hits give low values 0.912 | locus YDR195W, strain ref2 1.03 | locus YDR297W, strain sur2, hits give low values 1.01 | locus YDR318W, strain mcm21, hits give low values 0.962 | locus YDR335W, strain msn5, hits give low values 0.975 | locus YDR388W, hits give low values 0.99 | locus YDR502C, strain sam2, hits give low values 1.01 | locus YEL003W, strain gim4, hits give low values 0.969 | locus YEL037C, strain rad23, hits give low values 0.973 | locus YEL061C, strain CIN8 (second series), hits give low values 0.983 | locus YEL061C, strain CIN8, hits give low values 0.982 | locus YER015W, strain faa2, hits give low values 0.956 | locus YER016W, strain bim1, hits give low values 1.02 | locus YER110C, hits give low values 0.972 | locus YER155C, strain BEM2, hits give low values 1 | locus YER167W, strain BCK2, hits give low values 0.984 | locus YFR010W, strain ubp6, hits give low values 0.907 | locus YGL078C, strain dbp3, hits give low values 1.04 | locus YGL086W, strain mad1, hits give low values 1.02 | locus YGL167C, strain pmr1, hits give low values 0.961 | locus YGL173C, strain kem1, hits give low values 0.938 | locus YGL227W, strain vid30, hits give low values 1.04 | locus YGL248W, strain PDE1, hits give low values 0.955 | locus YGL253W, strain hxk2, hits give low values 0.979 | locus YGR078C, strain PAC10, hits give low values 0.958 | locus YGR135W, strain pre9, hits give low values 0.966 | locus YGR229C, strain SMI1, hits give low values 0.97 | locus YGR252W, strain gcn5, hits give low values 1.03 | locus YHR013C, strain ard1, hits give low values 0.894 | locus YHR027C, strain rpn1, hits give low values 0.954 | locus YHR030C, strain SLT2, hits give low values 0.993 and 0.875 | locus YHR079C, strain IRE1 (second series), hits give low values 0.997 | locus YHR079C, strain IRE1, hits give low values 0.972 | locus YHR094C, strain hxt1, hits give low values 1 | locus YHR129C, strain ARP1, hits give low values 0.991 | locus YHR142W, strain chs7, hits give low values 0.992 | locus YHR200W, strain rpn10, hits give low values 0.963 | locus YIL066C, strain RNR3, hits give low values 0.965 | locus YIL073C, strain SPO22, hits give low values 0.933 | locus YIL125W, strain kgd1, hits give low values 0.997 | locus YIR030C, strain dcg1, hits give low values 1 | locus YJL092W, strain hpr5, hits give low values 0.987 | locus YJL095W, strain BCK1 (second series), hits give low values 0.946 | locus YJL095W, strain BCK1, hits give low values 0.903 and 0.941 | locus YJL115W, strain asf1, hits give low values 0.969 | locus YJL129C, strain trk1, hits give low values 1.02 | locus YJL134W, strain LCB3, hits give low values 0.984 | locus YJL154C, strain vps35, hits give low values 0.974 | locus YJL164C, strain tpk1, hits give low values 0.953 | locus YJL166W, strain qcr8, hits give low values 0.935 | locus YJL168C, strain set2, hits give low values 0.988 | locus YJL187C, strain SWE1 (second series), hits give low values 0.964 | locus YJL187C, strain SWE1, hits give low values 0.987
